# Results: article PMC5540273 (PLoS ONE, 2017)
# System: SBK1
# Conditions: concentration: 1 μM, replicates: in singlicate; n = 1
# 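Note: KINOMEscan kinase panel screen.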
row,SMILES,%Inh
1,Cc1cccc(-c2nc(-c3ccc(S(C)(=O)=O)cc3)sc2-c2ccncc2)c1,1%
2,CN1c2ccc(CNc3ccc(F)cc3)cc2-c2c(cnn2C)S1(=O)=O,0%
3,O=C1Cc2cc(Nc3nc(NCc4cccc(S(=O)(=O)C(F)(F)F)c4)ncc3C(F)(F)F)ccc2N1,0%
4,COc1cc2c(cc1OC[C@@H](O)CO)ncc1c3ccc(C#N)cc3[nH]c21,71%
5,COc1ccc(S(=O)(=O)NC2CCN(c3cc(C)nc(Nc4cccc(C#N)c4)n3)CC2)cc1.O=C(O)C(F)(F)F [GSK1653539],0%
6,[2H]C([2H])(c1cccc(C(F)(F)F)c1C)n1ccn2c(=O)nc(N3CCOCC3)cc12 [GSK2336394],24%
7,Cc1cccc(-c2nc(Nc3ccc4ncsc4c3)c3ccccc3n2)n1 [GW867588],19%
8,COc1cc2ncn(-c3cc(OCc4sccc4Cl)c(C(N)=O)s3)c2cc1OC [GSK448459],4%
9,CCc1ccnc(/C=C/c2n[nH]c3cc(Sc4ccccc4C(=O)NC)ccc23)c1,16%
10,C[C@@H](Oc1cc(-n2cnc3ccc(NC(=O)NC(C)(C)C)cc32)sc1C(N)=O)c1ccccc1Cl [GSK346294],0%
11,COc1cc2c(cc1OCCN1CCN(C)CC1)ncc1c3ccc(C#N)cc3[nH]c21,72%
12,COCCNC(=O)c1ccc(-c2cc(C(=O)NC3CC3)cc(F)c2C)cc1 [GW868318],48%
13,COc1cc(Nc2nccc(N3CCC(NC(=O)c4cccc(NC(C)=O)c4)C3)n2)cc(OC)c1OC (centres unmarked) [GSK1379754],9%
14,CN1c2ccc(NCc3ccc(F)cc3)cc2-c2c(cnn2C)S1(=O)=O,0%
15,Cc1nnc(-c2ccc3ncc(-c4ccc(S(C)=O)cc4)n3c2)o1 (centres unmarked),0%
16,O=C(NCCCN1CCOCC1)c1cccc(Nc2nccc(Nc3ccc(Oc4ccccc4)cc3)n2)c1 [GW663929],1%
17,Cc1cccc(Cn2ccn3c(=O)cc(N4CCOCC4)nc23)c1 [GSK2297542],26%
18,Nc1nc(-c2ccc3c(N)n[nH]c3c2)cc(N2CCCC2)n1 [GSK2227430],8%

row,SMILES,%Inh
1,Fc1ccc(-c2ncn(CCCN3CCOCC3)c2-c2cccnc2)cc1 [SB-211743],1%
2,O=C(NOCC1CC1)c1ccc(F)c(F)c1Nc1ccc(I)cc1Cl,0%
3,NS(=O)(=O)c1cccc(-c2ccc3ncc(N4CCOCC4)nc3c2)c1 [GSK1535721],0%
4,Cn1ccc2ncnc(Oc3ccc(NC(=O)Nc4ccncc4)c(Cl)c3)c21,0%
5,NS(=O)(=O)c1cccc(-c2ccc3nccc(-c4cccc(S(N)(=O)=O)c4)c3c2)c1 [GW867253],0%
6,CCc1nc(-c2cccc(C)c2)c(-c2ccnc(NCc3ccccc3)c2)s1,0%
7,O=C(Nc1cccc(-c2nn3ncccc3c2-c2ccnc(Nc3cccc(C(F)(F)F)c3)n2)c1)c1c(F)cccc1F [GSK299495],11%
8,O=c1cc(N2CCOCC2)nc2n(Cc3cccc(F)c3)ccn12 [GSK2297430],6%
9,O=C1NC(=O)C(N2CCc3ccccc32)=C1c1cccc(Cl)c1 [SB-408010],5%
10,Cl.Oc1cccc(Nc2ccnc3cc(-c4ccncc4)ccc23)c1 [GW494601],34%
11,COc1ccc(COc2cc(-n3cnc4ccccc43)sc2C(N)=O)cc1 [GSK1024304],0%
12,COc1ccc(Nc2ncc(C#N)c(Nc3ccccc3C(N)=O)n2)cc1N1CCN(C)CC1.Cl [GSK1558669],93.9%
13,Cc1cn2c(=O)cc(N3CCOCC3)nc2n1Cc1cccc(Cl)c1Cl [GSK2334006],0%
14,N#Cc1c(N2CCOCC2)sc(-c2ccn[nH]2)c1-c1ccc(Cl)cc1,35%
15,N#Cc1ccc(-c2cc(-c3c[nH]nc3-c3ccccn3)ccn2)cc1 [GW693028],4%
16,Cc1nnc(-c2ccc3occ(-c4ccc(C(C)O)cc4)c3c2)o1 (centres unmarked),0%
17,Cc1c(Cn2c(C)nn3c(=O)cc(N4CCOC(C)C4)nc23)cccc1C(F)(F)F (centres unmarked) [GSK2344444],33%
